Assay results reported in PubChem BioAssay (NCATS).
Inconclusive results are not listed. Activity calls are given as the source filed them. The call rests on the fitted dose curve; in most records, active means well fitted cell-killing curve with a large enough effect; inconclusive means small, poorly fitted or top-dose-only effect, or effect the other way; inactive means flat fitted curve, though single readings scatter.

What was measured:
Assay in all cases: Primary qHTS to identify gynecologic anti-cancer compounds using libraries of approved drugs and bioactive compounds (AID 1345084); further: nearly all actives have a fitted effect of over 55% in size
C33A = details: Gynecologic cancer cell panel viability, ATPlite luminescence, 48 h; series mostly up to 57.5 µM
Procedure, shortened: (§1)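 Cells, 1,000 per well, plated 16 h, then exposed 48 h at 37 C to compounds. Viability by ATPlite luminescence after 15 min at room temperature.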

CAOV3 = details: Gynecologic cancer cell panel viability, ATPlite luminescence, 48 h; series mostly up to 57.5 µM
Procedure, shortened: as §1

CASKI = details: Gynecologic cancer cell panel viability, ATPlite luminescence, 48 h; series mostly up to 57.5 µM
Procedure, shortened: as §1

Es-2 = details: Gynecologic cancer cell panel viability, ATPlite luminescence, 48 h; series mostly up to 57.5 µM
Procedure, shortened: as §1

HeLa = details: Gynecologic cancer cell panel viability, ATPlite luminescence, 48 h; series mostly up to 57.5 µM
Procedure, shortened: as §1

Hek293T = details: Gynecologic cancer cell panel viability, ATPlite luminescence, 48 h, control line for the selectivity index; series mostly up to 57.5 µM
Procedure, shortened: as §1

JEG-3 = details: Gynecologic cancer cell panel viability, ATPlite luminescence, 48 h; series mostly up to 57.5 µM
Procedure, shortened: as §1

OV90 = details: Gynecologic cancer cell panel viability, ATPlite luminescence, 48 h; series mostly up to 57.5 µM
Procedure, shortened: as §1

PA-1 = details: Gynecologic cancer cell panel viability, ATPlite luminescence, 48 h; series mostly up to 57.5 µM
Procedure, shortened: as §1

SKOV3 = details: Gynecologic cancer cell panel viability, ATPlite luminescence, 48 h; series mostly up to 57.5 µM
Procedure, shortened: as §1

Tov-21-G = details: Gynecologic cancer cell panel viability, ATPlite luminescence, 48 h; series mostly up to 57.5 µM
Procedure, shortened: as §1

Tov112D = details: Gynecologic cancer cell panel viability, ATPlite luminescence, 48 h; series mostly up to 57.5 µM
Procedure, shortened: as §1
On the % scale 0 is the no-effect control and ±100 the full control effect.

C[C@@H]1O[C@@H](O[C@H]2[C@@H](OC(=O)[C@]34CCC(C)(C)CC3C3=CCC5[C@@]6(C)C[C@H](O)[C@H](O[C@@H]7O[C@H](C(=O)O)[C@@H](O)[C@H](O)[C@H]7O)[C@@](C)(C(=O)O)C6CC[C@@]5(C)[C@]3(C)CC4)OC[C@H](O)[C@@H]2O)[C@H](O)[C@H](O)[C@H]1O[C@@H]1OC[C@@H](O)[C@H](O)[C@H]1O (some centres undefined)
inactive: activity change, negative = cytotoxicity (C33A) 1.85% [at 11.6 µM] | activity change, negative = cytotoxicity (CAOV3) 24.8% [at 11.6 µM] | activity change, negative = cytotoxicity (CASKI) 0.336% [at 11.6 µM] | activity change, negative = cytotoxicity (Es-2) -0.221% [at 11.6 µM] | activity change, negative = cytotoxicity (HeLa) -0.61% [at 11.6 µM] | activity change, negative = cytotoxicity (Hek293T) -0.464% [at 11.6 µM] | activity change, negative = cytotoxicity (JEG-3) 3.02% [at 11.6 µM] | activity change, negative = cytotoxicity (OV90) 7.22% [at 11.6 µM] | activity change, negative = cytotoxicity (PA-1) -35% [at 11.6 µM] | activity change, negative = cytotoxicity (SKOV3) 13.5% [at 11.6 µM] | activity change, negative = cytotoxicity (Tov-21-G) -4.55% [at 11.6 µM] | activity change, negative = cytotoxicity (Tov112D) -6.05% [at 11.6 µM]

COc1cc2occc2c(O[C@@H]2O[C@H](CO)[C@@H](O)[C@H](O)[C@H]2O)c1CCC(=O)O
inactive: Potency (C33A) | Potency (CAOV3) | Potency (CASKI) | Potency (Es-2) | Potency (HeLa) | Potency (Hek293T) | Potency (JEG-3) | Potency (OV90) | Potency (PA-1) | Potency (SKOV3) | Potency (Tov-21-G) | Potency (Tov112D)

CC(C)CCC1(O)C(=O)C(C)(C)C(O[C@@H]2O[C@H](CO)[C@@H](O)[C@H](O)[C@H]2O)C(C)(C)C1O (some centres undefined)
inactive: Potency (C33A) | Potency (CAOV3) | Potency (CASKI) | Potency (Es-2) | Potency (HeLa) | Potency (Hek293T) | Potency (JEG-3) | Potency (OV90) | Potency (PA-1) | Potency (SKOV3) | Potency (Tov-21-G) | Potency (Tov112D)

OC[C@H]1O[C@@H](OC(CCCCc2ccc(O)cc2)CCc2ccc(O)cc2)[C@H](O)[C@@H](O)[C@@H]1O (some centres undefined)
inactive: Potency (C33A) | Potency (CAOV3) | Potency (CASKI) | Potency (Es-2) | Potency (HeLa) | Potency (Hek293T) | Potency (JEG-3) | Potency (OV90) | Potency (PA-1) | Potency (SKOV3) | Potency (Tov-21-G) | Potency (Tov112D)

C=C(C)C1CCC2(C(=O)O[C@@H]3O[C@H](CO[C@@H]4O[C@H](CO)[C@@H](O)[C@H](O)[C@H]4O)[C@@H](O)[C@H](O[C@@H]4O[C@@H](C)[C@H](O)[C@@H](O)[C@H]4O)[C@H]3O)CCC3(C(=O)O)C(CCC4C5(C)CCC(O)C(C)(C)C5CCC43C)C12 (some centres undefined)
inactive: activity change, negative = cytotoxicity (C33A) -9.37% [at 11.6 µM] | activity change, negative = cytotoxicity (CAOV3) -3.74% [at 11.6 µM] | activity change, negative = cytotoxicity (CASKI) 13.9% [at 11.6 µM] | activity change, negative = cytotoxicity (Es-2) 1.26% [at 11.6 µM] | activity change, negative = cytotoxicity (HeLa) -0.105% [at 11.6 µM] | activity change, negative = cytotoxicity (Hek293T) -3.68% [at 11.6 µM] | activity change, negative = cytotoxicity (JEG-3) 18.7% [at 11.6 µM] | activity change, negative = cytotoxicity (OV90) 15.5% [at 11.6 µM] | activity change, negative = cytotoxicity (PA-1) -1.76% [at 11.6 µM] | activity change, negative = cytotoxicity (SKOV3) -5.29% [at 11.6 µM] | activity change, negative = cytotoxicity (Tov-21-G) 9.18% [at 11.6 µM] | activity change, negative = cytotoxicity (Tov112D) 11.4% [at 11.6 µM]

Cc1cc(C)c2c(N)c(C(=O)NCc3ccc(Cl)cc3)sc2n1
inactive: Potency (C33A) | Potency (CAOV3) | Potency (CASKI) | Potency (Es-2) | Potency (HeLa) | Potency (Hek293T) | Potency (JEG-3) | Potency (OV90) | Potency (PA-1) | Potency (SKOV3) | Potency (Tov-21-G) | Potency (Tov112D)

C=CC(C)(C)c1[nH]c2cc3c(cc2c1CC1NC(=O)C2CCCN2C1=O)C=CC(C)(C)O3 (centres undefined)
inactive: Potency (C33A) | Potency (CAOV3) | Potency (CASKI) | Potency (Es-2) | Potency (HeLa) | Potency (Hek293T) | Potency (JEG-3) | Potency (OV90) | Potency (PA-1) | Potency (SKOV3) | Potency (Tov-21-G) | Potency (Tov112D)

CC1=C(C)C(=O)OC(C(C)C2CCC3C4C5OC5C5(O)CC(OC6OC(CO)C(OC7OC(C)C(O)C(O)C7O)C(O)C6O)CC(O)C5(C)C4CCC23C)C1 (centres undefined)
inactive: Potency (C33A) | Potency (CAOV3) | Potency (CASKI) | Potency (Es-2) | Potency (HeLa) | Potency (Hek293T) | Potency (JEG-3) | Potency (OV90) | Potency (PA-1) | Potency (SKOV3) | Potency (Tov-21-G) | Potency (Tov112D)

CC12CCC3c4ccc(OC5OC(C(=O)O)C(O)C(O)C5O)cc4CCC3C1CCC2O (centres undefined)
inactive: Potency (C33A) | Potency (CAOV3) | Potency (CASKI) | Potency (Es-2) | Potency (HeLa) | Potency (Hek293T) | Potency (JEG-3) | Potency (OV90) | Potency (PA-1) | Potency (SKOV3) | Potency (Tov-21-G) | Potency (Tov112D)

C=C1CCC2C(C(C)(C)O)CCC2(C)CC(O)C(=C)CCC1O (centres undefined)
inactive: Potency (C33A) | Potency (CAOV3) | Potency (CASKI) | Potency (Es-2) | Potency (HeLa) | Potency (Hek293T) | Potency (JEG-3) | Potency (OV90) | Potency (PA-1) | Potency (SKOV3) | Potency (Tov-21-G) | Potency (Tov112D)

C/C(=C\CCC1(C)C2CCC(C2)C1(C)O)C(=O)O (centres undefined)
inactive: Potency (C33A) | Potency (CAOV3) | Potency (CASKI) | Potency (Es-2) | Potency (HeLa) | Potency (Hek293T) | Potency (JEG-3) | Potency (OV90) | Potency (PA-1) | Potency (SKOV3) | Potency (Tov-21-G) | Potency (Tov112D)

C=CC(C)(CC/C=C(\C)C(=O)OC)OC1OC(COC(=O)CC(C)(O)CC(=O)O)C(OC2OC(CO)C(O)C(O)C2O)C(O)C1O (centres undefined)
inactive: Potency (C33A) | Potency (CAOV3) | Potency (CASKI) | Potency (Es-2) | Potency (HeLa) | Potency (Hek293T) | Potency (JEG-3) | Potency (OV90) | Potency (PA-1) | Potency (SKOV3) | Potency (Tov-21-G) | Potency (Tov112D)
